Holding throughout (assay): DAPPL (digital affinity profiling via proximity ligation, sequencing); 10 mM Tris-HCl pH 7.5, 50 mM NaCl, 1 mM DTT, 4% glycerol, room temperature, 30 min; GST-TFs on glutathione beads, 16-mer random dsDNA library, 0.1% formaldehyde crosslink after washing; high values mean tight binding
In one experiment the target is T1, FEV (Homo sapiens, UniProt Q99581 1-238).
T1 sequence: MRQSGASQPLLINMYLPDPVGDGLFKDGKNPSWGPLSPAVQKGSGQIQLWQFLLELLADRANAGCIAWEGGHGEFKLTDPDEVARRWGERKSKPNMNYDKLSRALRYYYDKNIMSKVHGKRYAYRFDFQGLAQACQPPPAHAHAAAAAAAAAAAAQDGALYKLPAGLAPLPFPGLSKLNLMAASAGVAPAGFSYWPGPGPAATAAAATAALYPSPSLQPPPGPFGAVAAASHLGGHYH
The conditions noted are these: protein: recombinant; tags: N-terminal GST; dsDNA, one strand shown. A digest of the protocol: (§1)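 Binding signal is defined as a hexamer's read frequency for one factor over its frequency for the tag-only sample. To obtain reads, GST-fused human transcription factors were expressed in yeast, captured on glutathione beads, barcoded with DNA and pooled with that sample. Pools met 200 nmole of a 16-mer random double-stranded DNA library in Tris/NaCl/DTT/glycerol buffer for 30 min at room temperature before washing, 0.1% formaldehyde crosslinking, proximity ligation (BsaI/T4 ligase, 1 h, 37 °C), PCR and Illumina NextSeq500 sequencing.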

The target of a further experiment is ETV5 (Homo sapiens, UniProt P41161 1-510). The conditions noted are these: protein: recombinant; tags: N-terminal GST; dsDNA, one strand shown. A digest of the protocol: as §1
In another experiment the target is HSF1 (Homo sapiens, UniProt Q00613 1-529). To be noted: protein: recombinant; tags: N-terminal GST; chain copies: 3; dsDNA, one strand shown. The gist of the method:
as §1

In the next experiment the target is T2, SPIC (Homo sapiens, UniProt Q8N5J4 1-248).
T2 sequence: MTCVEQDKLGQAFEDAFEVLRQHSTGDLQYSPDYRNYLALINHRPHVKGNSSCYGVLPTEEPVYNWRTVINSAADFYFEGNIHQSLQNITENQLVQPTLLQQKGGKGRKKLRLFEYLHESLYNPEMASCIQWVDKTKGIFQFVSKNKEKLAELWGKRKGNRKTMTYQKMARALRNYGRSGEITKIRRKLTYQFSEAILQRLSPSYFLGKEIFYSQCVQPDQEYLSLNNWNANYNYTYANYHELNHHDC
To be noted: protein: recombinant; tags: N-terminal GST; dsDNA, one strand shown. The gist of the method:
as §1

A further experiment addresses ELF4 (Homo sapiens, UniProt Q99607 1-663). To be noted: protein: recombinant; tags: N-terminal GST; dsDNA, one strand shown. A digest of the protocol:
as §1

A further experiment concerns the target T3, ELK4 (Homo sapiens, UniProt P28324-2 1-405).
T3 sequence: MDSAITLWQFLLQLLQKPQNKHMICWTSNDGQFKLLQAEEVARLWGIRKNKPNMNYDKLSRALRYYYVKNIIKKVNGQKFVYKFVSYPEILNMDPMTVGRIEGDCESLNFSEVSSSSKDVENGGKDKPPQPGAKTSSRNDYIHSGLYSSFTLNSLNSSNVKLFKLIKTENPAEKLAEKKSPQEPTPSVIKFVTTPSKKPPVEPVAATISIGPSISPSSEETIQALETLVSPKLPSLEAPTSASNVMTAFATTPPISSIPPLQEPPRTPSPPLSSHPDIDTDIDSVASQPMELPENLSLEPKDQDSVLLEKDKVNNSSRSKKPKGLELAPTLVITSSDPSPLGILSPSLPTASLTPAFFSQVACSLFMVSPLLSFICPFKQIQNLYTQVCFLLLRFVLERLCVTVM
The conditions noted are these: protein: recombinant; tags: N-terminal GST; dsDNA, one strand shown. The gist of the method: as §1

A further experiment has as its target T4, ETV2 (Homo sapiens, UniProt O00321 1-342).
T4 sequence: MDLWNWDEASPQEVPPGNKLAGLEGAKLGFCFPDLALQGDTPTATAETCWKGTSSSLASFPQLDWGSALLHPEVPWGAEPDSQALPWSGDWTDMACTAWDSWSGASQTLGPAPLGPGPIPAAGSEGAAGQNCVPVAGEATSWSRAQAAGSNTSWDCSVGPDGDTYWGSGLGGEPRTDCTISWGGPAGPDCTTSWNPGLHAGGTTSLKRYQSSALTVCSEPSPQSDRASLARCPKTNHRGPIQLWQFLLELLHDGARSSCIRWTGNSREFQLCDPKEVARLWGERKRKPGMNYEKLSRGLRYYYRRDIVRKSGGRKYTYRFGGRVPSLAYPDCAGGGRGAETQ
To be noted: protein: recombinant; tags: N-terminal GST; dsDNA, one strand shown. A digest of the protocol: as §1

Another experiment addresses T5, ELF3 (Homo sapiens, UniProt P78545 1-371).
T5 sequence: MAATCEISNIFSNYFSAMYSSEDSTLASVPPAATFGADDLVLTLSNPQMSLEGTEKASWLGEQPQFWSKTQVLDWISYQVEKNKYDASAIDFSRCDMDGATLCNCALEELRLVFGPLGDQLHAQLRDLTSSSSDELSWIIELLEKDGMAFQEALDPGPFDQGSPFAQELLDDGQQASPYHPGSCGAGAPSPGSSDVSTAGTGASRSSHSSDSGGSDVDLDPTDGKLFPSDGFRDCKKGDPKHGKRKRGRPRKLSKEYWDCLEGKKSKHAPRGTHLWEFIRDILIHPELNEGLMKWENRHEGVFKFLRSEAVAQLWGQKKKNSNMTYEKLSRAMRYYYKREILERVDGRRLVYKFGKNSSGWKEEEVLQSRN
To be noted: protein: recombinant; tags: N-terminal GST; dsDNA, one strand shown. A digest of the protocol:
as §1

The target in a further experiment is CRX (Homo sapiens, UniProt O43186 1-299). The conditions noted are these: protein: recombinant; tags: N-terminal GST; dsDNA, one strand shown. The gist of the method:
as §1

In a further experiment the target is ETV1 (Homo sapiens, UniProt P50549 1-477). To be noted: protein: recombinant; tags: N-terminal GST; dsDNA, one strand shown. A digest of the protocol:
as §1

Another experiment has as its target T6, ERF (Homo sapiens, UniProt P50548 1-548).
T6 sequence: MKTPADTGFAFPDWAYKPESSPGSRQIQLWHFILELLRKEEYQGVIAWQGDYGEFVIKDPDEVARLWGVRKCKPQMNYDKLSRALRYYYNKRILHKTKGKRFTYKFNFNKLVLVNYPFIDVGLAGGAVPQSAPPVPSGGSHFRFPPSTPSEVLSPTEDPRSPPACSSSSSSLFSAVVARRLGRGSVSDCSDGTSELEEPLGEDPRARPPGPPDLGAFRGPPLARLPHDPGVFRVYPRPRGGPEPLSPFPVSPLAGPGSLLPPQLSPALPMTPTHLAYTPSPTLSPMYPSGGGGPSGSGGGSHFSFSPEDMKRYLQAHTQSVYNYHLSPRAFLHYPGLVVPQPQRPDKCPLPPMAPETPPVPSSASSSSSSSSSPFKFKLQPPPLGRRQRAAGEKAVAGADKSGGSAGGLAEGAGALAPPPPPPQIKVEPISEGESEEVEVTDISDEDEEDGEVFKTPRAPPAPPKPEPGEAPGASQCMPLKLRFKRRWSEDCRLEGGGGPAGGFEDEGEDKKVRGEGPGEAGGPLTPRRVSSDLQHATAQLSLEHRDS
To be noted: protein: recombinant; tags: N-terminal GST; dsDNA, one strand shown. The gist of the method: as §1

The target of the next experiment is T7, ETV3L (Homo sapiens, UniProt Q6ZN32 1-361).
T7 sequence: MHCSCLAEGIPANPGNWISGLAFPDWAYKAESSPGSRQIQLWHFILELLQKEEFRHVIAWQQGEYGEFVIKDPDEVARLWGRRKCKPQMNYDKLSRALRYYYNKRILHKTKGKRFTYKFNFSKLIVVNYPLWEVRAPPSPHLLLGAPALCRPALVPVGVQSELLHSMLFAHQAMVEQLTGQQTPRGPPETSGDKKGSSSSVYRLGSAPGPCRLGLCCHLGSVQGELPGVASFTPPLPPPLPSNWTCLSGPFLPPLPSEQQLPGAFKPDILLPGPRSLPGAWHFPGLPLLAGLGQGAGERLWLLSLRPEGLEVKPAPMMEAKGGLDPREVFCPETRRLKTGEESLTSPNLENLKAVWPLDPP
The conditions noted are these: protein: recombinant; tags: N-terminal GST; dsDNA, one strand shown. The gist of the method: as §1

For a further experiment, the target named is T8, ETS2 (Homo sapiens, UniProt P15036 1-469).
T8 sequence: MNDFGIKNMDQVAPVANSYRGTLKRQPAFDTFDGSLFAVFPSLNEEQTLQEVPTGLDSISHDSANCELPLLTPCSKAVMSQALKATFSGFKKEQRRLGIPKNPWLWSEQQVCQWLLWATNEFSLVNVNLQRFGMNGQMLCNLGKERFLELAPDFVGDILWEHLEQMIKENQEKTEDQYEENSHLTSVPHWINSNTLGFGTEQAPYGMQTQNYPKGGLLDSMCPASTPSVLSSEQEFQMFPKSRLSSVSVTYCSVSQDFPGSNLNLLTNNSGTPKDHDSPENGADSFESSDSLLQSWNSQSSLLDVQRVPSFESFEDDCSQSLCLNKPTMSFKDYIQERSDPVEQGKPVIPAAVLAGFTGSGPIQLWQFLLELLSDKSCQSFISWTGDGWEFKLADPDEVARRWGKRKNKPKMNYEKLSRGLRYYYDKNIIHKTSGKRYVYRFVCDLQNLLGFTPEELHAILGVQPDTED
The conditions noted are these: protein: recombinant; tags: N-terminal GST; dsDNA, one strand shown. A digest of the protocol:
as §1

A further experiment has as its target T9, SPDEF (Homo sapiens, UniProt O95238 1-335).
T9 sequence: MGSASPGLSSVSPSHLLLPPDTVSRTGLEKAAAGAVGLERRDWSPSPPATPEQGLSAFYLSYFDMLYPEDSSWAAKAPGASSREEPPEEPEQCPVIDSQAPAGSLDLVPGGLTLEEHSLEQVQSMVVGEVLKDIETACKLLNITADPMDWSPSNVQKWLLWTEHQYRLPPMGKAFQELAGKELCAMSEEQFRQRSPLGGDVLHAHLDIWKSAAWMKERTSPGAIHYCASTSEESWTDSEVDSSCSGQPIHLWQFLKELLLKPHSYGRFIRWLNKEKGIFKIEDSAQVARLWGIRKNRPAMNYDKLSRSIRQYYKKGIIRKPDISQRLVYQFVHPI
To be noted: protein: recombinant; tags: N-terminal GST; dsDNA, one strand shown. The gist of the method:
as §1

For another experiment, the target named is T10, ETV7 (Homo sapiens, UniProt Q9Y603 1-341).
T10 sequence: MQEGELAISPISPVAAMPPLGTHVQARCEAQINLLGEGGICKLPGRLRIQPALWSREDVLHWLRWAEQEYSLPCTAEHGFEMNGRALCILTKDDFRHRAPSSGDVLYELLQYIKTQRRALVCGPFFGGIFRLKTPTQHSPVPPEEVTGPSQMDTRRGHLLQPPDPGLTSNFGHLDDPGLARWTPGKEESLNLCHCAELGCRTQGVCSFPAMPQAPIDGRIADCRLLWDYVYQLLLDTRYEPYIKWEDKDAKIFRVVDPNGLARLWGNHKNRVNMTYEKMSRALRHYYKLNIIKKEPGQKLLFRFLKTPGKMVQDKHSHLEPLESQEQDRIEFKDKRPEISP
The conditions noted are these: protein: recombinant; tags: N-terminal GST; dsDNA, one strand shown. A digest of the protocol:
as §1

Another experiment deals with T11, ELF5 (Homo sapiens, UniProt Q9UKW6-2 1-255).
T11 sequence: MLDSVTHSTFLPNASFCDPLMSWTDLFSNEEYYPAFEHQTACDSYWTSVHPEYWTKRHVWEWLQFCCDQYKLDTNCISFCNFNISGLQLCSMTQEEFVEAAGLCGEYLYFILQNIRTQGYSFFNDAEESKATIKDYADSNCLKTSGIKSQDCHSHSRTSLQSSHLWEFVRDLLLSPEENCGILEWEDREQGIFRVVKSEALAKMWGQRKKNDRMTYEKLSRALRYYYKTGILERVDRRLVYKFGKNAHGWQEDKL
To be noted: protein: recombinant; tags: N-terminal GST; dsDNA, one strand shown. A digest of the protocol: as §1

For the next experiment, the target named is T12, ETV3 (Homo sapiens, UniProt P41162-2 1-143).
T12 sequence: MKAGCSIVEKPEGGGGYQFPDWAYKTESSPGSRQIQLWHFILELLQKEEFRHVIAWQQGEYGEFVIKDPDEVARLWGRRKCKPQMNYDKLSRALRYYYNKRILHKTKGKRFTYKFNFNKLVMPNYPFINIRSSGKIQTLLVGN
The conditions noted are these: protein: recombinant; tags: N-terminal GST; dsDNA, one strand shown. A digest of the protocol:
as §1

The next experiment has as its target ETV6 (Homo sapiens, UniProt P41212 1-452). The conditions noted are these: protein: recombinant; tags: N-terminal GST; dsDNA, one strand shown. A digest of the protocol: as §1

ETV5, sequence (P41161 whole entry): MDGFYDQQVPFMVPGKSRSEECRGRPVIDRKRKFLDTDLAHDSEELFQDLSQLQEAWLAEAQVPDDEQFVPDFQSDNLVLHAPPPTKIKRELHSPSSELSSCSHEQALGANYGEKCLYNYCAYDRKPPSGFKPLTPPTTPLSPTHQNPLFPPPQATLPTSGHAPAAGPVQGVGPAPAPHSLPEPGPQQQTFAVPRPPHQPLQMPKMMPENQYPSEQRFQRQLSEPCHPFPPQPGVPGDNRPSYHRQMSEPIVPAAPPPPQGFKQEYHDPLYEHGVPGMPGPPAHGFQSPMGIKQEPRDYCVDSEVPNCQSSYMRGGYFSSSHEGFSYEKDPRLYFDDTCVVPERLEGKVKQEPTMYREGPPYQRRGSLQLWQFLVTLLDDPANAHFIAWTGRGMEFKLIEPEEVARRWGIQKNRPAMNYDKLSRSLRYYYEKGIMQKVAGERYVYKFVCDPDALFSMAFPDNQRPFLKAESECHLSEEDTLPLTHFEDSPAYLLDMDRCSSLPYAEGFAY
HSF1, sequence (Q00613 whole entry): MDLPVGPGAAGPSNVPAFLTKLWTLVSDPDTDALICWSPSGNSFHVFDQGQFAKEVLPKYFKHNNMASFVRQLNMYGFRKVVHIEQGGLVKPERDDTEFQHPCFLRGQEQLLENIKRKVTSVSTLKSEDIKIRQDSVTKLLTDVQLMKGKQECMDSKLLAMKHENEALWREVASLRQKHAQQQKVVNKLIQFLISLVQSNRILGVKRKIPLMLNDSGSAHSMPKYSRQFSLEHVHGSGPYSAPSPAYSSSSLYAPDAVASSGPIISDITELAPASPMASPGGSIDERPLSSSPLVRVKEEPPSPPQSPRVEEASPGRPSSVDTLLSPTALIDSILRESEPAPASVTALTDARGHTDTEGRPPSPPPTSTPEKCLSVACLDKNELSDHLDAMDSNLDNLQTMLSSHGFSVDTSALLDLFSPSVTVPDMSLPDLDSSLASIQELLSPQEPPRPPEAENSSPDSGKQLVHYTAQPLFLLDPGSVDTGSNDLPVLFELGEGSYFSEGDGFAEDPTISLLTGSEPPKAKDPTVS
ETV6, sequence (P41212 whole entry): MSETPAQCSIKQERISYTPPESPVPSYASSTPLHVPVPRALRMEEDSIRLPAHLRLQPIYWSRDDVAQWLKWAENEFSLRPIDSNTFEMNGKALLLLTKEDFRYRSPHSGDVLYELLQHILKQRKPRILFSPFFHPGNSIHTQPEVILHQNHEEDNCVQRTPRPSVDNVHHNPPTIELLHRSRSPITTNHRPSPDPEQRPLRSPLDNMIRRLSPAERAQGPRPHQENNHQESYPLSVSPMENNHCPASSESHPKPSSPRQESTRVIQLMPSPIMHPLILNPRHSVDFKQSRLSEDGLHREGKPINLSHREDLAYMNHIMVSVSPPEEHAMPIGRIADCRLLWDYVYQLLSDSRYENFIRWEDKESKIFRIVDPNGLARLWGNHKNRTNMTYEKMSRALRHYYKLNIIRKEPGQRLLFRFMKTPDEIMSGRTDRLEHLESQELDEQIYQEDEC
ETV1, sequence (P50549 whole entry): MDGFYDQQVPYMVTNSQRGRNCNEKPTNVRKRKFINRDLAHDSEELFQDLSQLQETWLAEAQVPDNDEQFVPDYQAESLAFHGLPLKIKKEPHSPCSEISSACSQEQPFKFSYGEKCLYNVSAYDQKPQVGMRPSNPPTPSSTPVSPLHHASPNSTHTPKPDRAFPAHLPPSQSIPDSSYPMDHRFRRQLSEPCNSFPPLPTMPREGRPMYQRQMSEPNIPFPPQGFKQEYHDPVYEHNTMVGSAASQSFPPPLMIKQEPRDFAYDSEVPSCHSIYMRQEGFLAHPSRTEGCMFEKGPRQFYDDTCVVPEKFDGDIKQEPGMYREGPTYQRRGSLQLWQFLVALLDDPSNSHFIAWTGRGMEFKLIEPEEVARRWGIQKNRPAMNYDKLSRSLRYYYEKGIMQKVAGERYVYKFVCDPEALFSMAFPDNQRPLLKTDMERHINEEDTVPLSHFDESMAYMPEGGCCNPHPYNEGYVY
CRX, sequence (O43186 whole entry): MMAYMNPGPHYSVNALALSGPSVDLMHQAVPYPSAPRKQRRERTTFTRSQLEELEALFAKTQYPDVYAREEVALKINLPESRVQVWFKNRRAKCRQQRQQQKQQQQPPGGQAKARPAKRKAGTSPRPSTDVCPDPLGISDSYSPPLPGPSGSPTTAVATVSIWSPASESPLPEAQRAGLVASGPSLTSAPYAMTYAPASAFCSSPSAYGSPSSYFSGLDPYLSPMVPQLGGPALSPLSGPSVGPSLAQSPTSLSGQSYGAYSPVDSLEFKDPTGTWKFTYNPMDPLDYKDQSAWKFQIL
ELF4, sequence (Q99607 whole entry): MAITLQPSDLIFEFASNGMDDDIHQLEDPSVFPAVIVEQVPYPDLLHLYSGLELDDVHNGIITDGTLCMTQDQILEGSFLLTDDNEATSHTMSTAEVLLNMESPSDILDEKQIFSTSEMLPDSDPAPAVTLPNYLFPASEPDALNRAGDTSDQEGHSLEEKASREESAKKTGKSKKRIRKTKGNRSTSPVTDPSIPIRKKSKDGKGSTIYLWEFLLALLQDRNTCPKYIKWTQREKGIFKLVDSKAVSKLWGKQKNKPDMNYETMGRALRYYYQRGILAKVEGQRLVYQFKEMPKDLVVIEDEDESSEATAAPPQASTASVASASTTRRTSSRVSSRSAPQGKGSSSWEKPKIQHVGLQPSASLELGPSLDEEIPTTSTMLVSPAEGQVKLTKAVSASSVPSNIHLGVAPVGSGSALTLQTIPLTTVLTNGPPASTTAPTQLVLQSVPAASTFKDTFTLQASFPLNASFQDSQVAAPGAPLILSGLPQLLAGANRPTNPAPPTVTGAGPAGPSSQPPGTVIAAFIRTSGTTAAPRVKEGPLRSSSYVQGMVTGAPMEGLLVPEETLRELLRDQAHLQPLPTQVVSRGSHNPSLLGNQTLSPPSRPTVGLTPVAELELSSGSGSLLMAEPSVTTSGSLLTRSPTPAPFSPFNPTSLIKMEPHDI

Consider ACTAAC, for which the binding signal with FEV was 1.25 fold enrichment (6-mer frequency, TF over GST control); with ETV5 it was 1.26 fold enrichment (6-mer frequency, TF over GST control); in the experiment with HSF1, 1.08 fold enrichment (6-mer frequency, TF over GST control); with SPIC, 1.27 fold enrichment (6-mer frequency, TF over GST control); with ELF4, 1.33 fold enrichment (6-mer frequency, TF over GST control); in the experiment with ELK4 it was 1.19 fold enrichment (6-mer frequency, TF over GST control). Moreover, the binding signal was 1.19 fold enrichment (6-mer frequency, TF over GST control) in the experiment with ETV2; 1.25 fold enrichment (6-mer frequency, TF over GST control) with ELF3; 1.18 fold enrichment (6-mer frequency, TF over GST control) with CRX; 1.25 fold enrichment (6-mer frequency, TF over GST control) in the experiment with ETV1; 1.34 fold enrichment (6-mer frequency, TF over GST control) in the experiment with ERF; 1.29 fold enrichment (6-mer frequency, TF over GST control) in the experiment with ETV3L. The binding signal with ETS2 is 1.29 fold enrichment (6-mer frequency, TF over GST control); with SPDEF, 1.2 fold enrichment (6-mer frequency, TF over GST control); with ETV7, 1.21 fold enrichment (6-mer frequency, TF over GST control); with ELF5, 1.29 fold enrichment (6-mer frequency, TF over GST control); with ETV3 it was 1.24 fold enrichment (6-mer frequency, TF over GST control); with ETV6, 1.22 fold enrichment (6-mer frequency, TF over GST control).

For the origin of these results see PMC7862700, “An all-to-all approach to the identification of sequence-specific readers for epigenetic DNA modifications on cytosine”.
